# Data: the supplement of paper PMC8728848
# Many of the other results were omitted from the sample, so the strongest signals are more common in it than they were.
# B1: PpFlo2 (Pichia pastoris) (protein)
# chain: MGSSHHHHHHSSGLVPRGSHMDDSGNGDNSDTAYGCDITTNAVDGFDATIYQYNANDLRLIRDPTFMSTGYLGRNVLNKISGVTVPGFNIWNPSSRTATVYGVKNVNYYNMVLELKGYFKADVSGDYKLTLSHIDDSSMLFFGKETAFKCCDAGSIPLNEAPTDYSLFTIKPSNQVNSEVISATQYLEAGKYYPVRIVFVNALERARFDFKLTIPSGAVLDDFQNYIYQFGDLDENSCHE
# Assays:
# Test in all cases: glycan array binding signal (z-score within array); higher = stronger binding
# Conditions in all cases: glycan notation: IUPAC condensed, linker removed
# [1] = molecular target: Fuc(a1-2)Gal6S(b1-3)GlcNAc
# Procedure, shortened: (§1)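 From the Consortium for Functional Glycomics database, 3228 arrays were curated, keeping only those whose protein sequence was available. Binding is given as a within-array Z-score averaged across arrays sharing a protein sequence and across linkers. Negative Z-scores can be read as non-binding.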
# [2] = molecular target: Fuc(a1-2)[Gal(a1-3)]Gal(b1-3)GlcNAc(b1-2)Man(a1-3)[Fuc(a1-2)[Gal(a1-3)]Gal(b1-3)GlcNAc(b1-2)Man(a1-6)]Man(b1-4)GlcNAc(b1-4)[Fuc(a1-6)]GlcNAc
# Procedure, shortened: as §1
# [3] = molecular target: Fuc(a1-2)[Gal(a1-3)]Gal(b1-3)GlcNAc(b1-3)GalNAc
# Procedure, shortened: as §1
# [4] = molecular target: Fuc(a1-2)[Gal(a1-3)]Gal(b1-4)GlcNAc(b1-2)Man(a1-3)[Fuc(a1-2)[Gal(a1-3)]Gal(b1-4)GlcNAc(b1-2)Man(a1-6)]Man(b1-4)GlcNAc(b1-4)GlcNAc
# Procedure, shortened: as §1
# [5] = molecular target: Fuc(a1-2)[Gal(a1-3)]Gal(b1-4)GlcNAc(b1-2)Man(a1-3)[Fuc(a1-2)[Gal(a1-3)]Gal(b1-4)GlcNAc(b1-2)Man(a1-6)]Man(b1-4)GlcNAc(b1-4)[Fuc(a1-6)]GlcNAc
# Procedure, shortened: as §1
# [6] = molecular target: Fuc(a1-2)[Gal(a1-3)]Gal(b1-4)[Fuc(a1-3)]GlcNAc(b1-3)GalNAc
# Procedure, shortened: as §1
# [7] = molecular target: Fuc(a1-2)[GalNAc(a1-3)]Gal(b1-3)GlcNAc(b1-2)Man(a1-3)[Fuc(a1-2)[GalNAc(a1-3)]Gal(b1-3)GlcNAc(b1-2)Man(a1-6)]Man(b1-4)GlcNAc(b1-4)GlcNAc
# Procedure, shortened: as §1
# [8] = molecular target: Fuc(a1-3)GlcNAc
# Procedure, shortened: as §1
# [9] = molecular target: Fuc(a1-3)[Gal3S(b1-4)]GlcNAc
# Procedure, shortened: as §1
# [10] = molecular target: Gal(a1-3)Gal(b1-3)GlcNAc(b1-6)GalNAc
# Procedure, shortened: as §1
# [11] = molecular target: Gal(a1-4)Gal(b1-4)GlcNAc(b1-2)Man(a1-3)[Gal(a1-4)Gal(b1-4)GlcNAc(b1-2)Man(a1-6)]Man(b1-4)GlcNAc(b1-4)GlcNAc
# Procedure, shortened: as §1
# [12] = molecular target: Gal(b1-3)GalNAc(b1-3)Gal
# Procedure, shortened: as §1
# [13] = molecular target: Gal(b1-3)GlcNAc(b1-3)Gal(b1-4)GlcNAc(b1-2)Man(a1-3)[Gal(b1-3)GlcNAc(b1-3)Gal(b1-4)GlcNAc(b1-2)Man(a1-6)]Man(b1-4)GlcNAc(b1-4)GlcNAc
# Procedure, shortened: as §1
# [14] = molecular target: Gal(b1-4)GlcNAc(a1-6)Gal(b1-4)GlcNAc
# Procedure, shortened: as §1
# [15] = molecular target: Gal(b1-4)GlcNAc(b1-2)Man(a1-3)[Gal(b1-4)GlcNAc(b1-2)][GlcNAc(b1-4)]Man(b1-4)GlcNAc(b1-4)GlcNAc
# Procedure, shortened: as §1
# [16] = molecular target: Gal(b1-4)GlcNAc(b1-2)Man(a1-3)[Man(a1-6)]Man(b1-4)GlcNAc(b1-4)GlcNAc
# Procedure, shortened: as §1
# [17] = molecular target: Gal(b1-4)GlcNAc(b1-2)[Gal(b1-4)GlcNAc(b1-6)]Man(a1-6)[GlcNAc(b1-4)][Gal(b1-4)GlcNAc(b1-2)Man(a1-3)]Man(b1-4)GlcNAc(b1-4)GlcNAc
# Procedure, shortened: as §1
# [18] = molecular target: Gal(b1-4)GlcNAc(b1-3)Gal(b1-4)GlcNAc(b1-2)Man(a1-3)[Gal(b1-4)GlcNAc(b1-3)Gal(b1-4)GlcNAc(b1-2)Man(a1-6)]Man(b1-4)GlcNAc(b1-4)[Fuc(a1-6)]GlcNAc
# Procedure, shortened: as §1
# [19] = molecular target: Gal(b1-4)GlcNAc(b1-3)Gal(b1-4)GlcNAc(b1-3)Gal(b1-4)GlcNAc(b1-2)[Gal(b1-4)GlcNAc(b1-3)Gal(b1-4)GlcNAc(b1-3)Gal(b1-4)GlcNAc(b1-6)]Man(a1-6)[Gal(b1-4)GlcNAc(b1-3)Gal(b1-4)GlcNAc(b1-3)Gal(b1-4)GlcNAc(b1-2)Man(a1-3)]Man(b1-4)GlcNAc(b1-4)[Fuc(a1-6)]GlcNAc
# Procedure, shortened: as §1
# [20] = molecular target: Gal(b1-4)GlcNAc(b1-3)Gal(b1-4)GlcNAc(b1-3)Gal(b1-4)GlcNAc(b1-3)Gal(b1-4)GlcNAc(b1-2)Man(a1-3)[Gal(b1-4)GlcNAc(b1-3)Gal(b1-4)GlcNAc(b1-3)Gal(b1-4)GlcNAc(b1-3)Gal(b1-4)GlcNAc(b1-2)Man(a1-6)]Man(b1-4)GlcNAc(b1-4)[Fuc(a1-6)]GlcNAc
# Procedure, shortened: as §1
# [21] = molecular target: Gal3S(b1-3)[Fuc(a1-4)]GlcNAc
# Procedure, shortened: as §1
# [22] = molecular target: Gal6S(b1-3)GlcNAc6S
# Procedure, shortened: as §1
# [23] = molecular target: GlcNAc(b1-2)Man(a1-3)[GlcNAc(b1-2)Man(a1-6)]Man(b1-4)GlcNAc(b1-4)GlcNAc
# Procedure, shortened: as §1
# [24] = molecular target: GlcNAc(b1-2)[GlcNAc(b1-4)]Man(a1-3)[GlcNAc(b1-4)][GlcNAc(b1-2)[GlcNAc(b1-6)]Man(a1-6)]Man(b1-4)GlcNAc(b1-4)GlcNAc
# Procedure, shortened: as §1
# [25] = molecular target: GlcNAc(b1-3)Gal
# Procedure, shortened: as §1
# [26] = molecular target: GlcNAc(b1-3)Gal(b1-4)GlcNAc(b1-2)Man(a1-3)[GlcNAc(b1-3)Gal(b1-4)GlcNAc(b1-2)Man(a1-6)]Man(b1-4)GlcNAc(b1-4)GlcNAc
# Procedure, shortened: as §1
# [27] = molecular target: GlcNAc(b1-3)Gal(b1-4)GlcNAc(b1-2)Man(a1-3)[GlcNAc(b1-3)Gal(b1-4)GlcNAc(b1-2)Man(a1-6)]Man(b1-4)GlcNAc(b1-4)[Fuc(a1-6)]GlcNAc
# Procedure, shortened: as §1
# [28] = molecular target: GlcNAc(b1-3)Gal(b1-4)GlcNAc(b1-3)Gal(b1-4)GlcNAc(b1-2)Man(a1-3)[GlcNAc(b1-3)Gal(b1-4)GlcNAc(b1-3)Gal(b1-4)GlcNAc(b1-2)Man(a1-6)]Man(b1-4)GlcNAc(b1-4)GlcNAc
# Procedure, shortened: as §1
# [29] = molecular target: GlcNAc(b1-3)Gal(b1-4)GlcNAc(b1-3)Gal(b1-4)GlcNAc(b1-2)Man(a1-3)[GlcNAc(b1-3)Gal(b1-4)GlcNAc(b1-3)Gal(b1-4)GlcNAc(b1-2)Man(a1-6)]Man(b1-4)GlcNAc(b1-4)[Fuc(a1-6)]GlcNAc
# Procedure, shortened: as §1
# [30] = molecular target: GlcNAc(b1-3)Gal(b1-4)GlcNAc(b1-3)Gal(b1-4)GlcNAc(b1-3)Gal(b1-4)GlcNAc(b1-2)Man(a1-3)[GlcNAc(b1-3)Gal(b1-4)GlcNAc(b1-3)Gal(b1-4)GlcNAc(b1-3)Gal(b1-4)GlcNAc(b1-2)Man(a1-6)]Man(b1-4)GlcNAc(b1-4)GlcNAc
# Procedure, shortened: as §1
binder,measurement,setting,value
B1,glycan array binding signal (z-score),[1],-0.272
same,glycan array binding signal (z-score),[2],-0.293
same,glycan array binding signal (z-score),[3],-0.288
same,glycan array binding signal (z-score),[4],-0.209
same,glycan array binding signal (z-score),[5],-0.288
same,glycan array binding signal (z-score),[6],-0.297
same,glycan array binding signal (z-score),[7],-0.287
same,glycan array binding signal (z-score),[8],-0.292
same,glycan array binding signal (z-score),[9],-0.313
same,glycan array binding signal (z-score),[10],-0.271
same,glycan array binding signal (z-score),[11],-0.23
same,glycan array binding signal (z-score),[12],-0.272
same,glycan array binding signal (z-score),[13],-0.174
same,glycan array binding signal (z-score),[14],-0.273
same,glycan array binding signal (z-score),[15],-0.344
same,glycan array binding signal (z-score),[16],-0.273
same,glycan array binding signal (z-score),[17],-0.297
same,glycan array binding signal (z-score),[18],-0.25
same,glycan array binding signal (z-score),[19],-0.261
same,glycan array binding signal (z-score),[20],-0.243
same,glycan array binding signal (z-score),[21],-0.286
same,glycan array binding signal (z-score),[22],-0.286
same,glycan array binding signal (z-score),[23],3.88
same,glycan array binding signal (z-score),[24],0.675
same,glycan array binding signal (z-score),[25],1.09
same,glycan array binding signal (z-score),[26],4.64
same,glycan array binding signal (z-score),[27],4.49
same,glycan array binding signal (z-score),[28],3.9
same,glycan array binding signal (z-score),[29],6.15
same,glycan array binding signal (z-score),[30],4.24
